# Experimental data reported in PubChem BioAssay (NCI).
# The panel holds about 83,000 compounds, 20% with a hit somewhere; the sample as a whole holds those more often.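 Cells were grown in 96-well plates and exposed to the test compound at a single concentration for 48 hours; results are reported as percent growth, with values below 10 considered active.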 Activity calls are given as the source filed them.
# System: HL-60(TB) leukemia
# Assay: NCI-60 one-dose screen, 48 h (100 = growth as untreated, 0 = no growth, -100 = all killed)
# Conditions: 10 µM unless noted
row,Structure (SMILES),growth
1,COc1ccc(NC(=O)CCCCCCNC(=O)C(O)(O)C(F)(F)F)cc1,11.3% (inactive)
2,COc1ccc2oc3c4[nH]c5ccccc5c4c4c(c3c2c1)C(=O)N(O)C4=O,102% (inactive)
3,CN1CCN(Cc2ccc(NC(=O)c3cncc(C#Cc4cnc5ccc(OC6CCOCC6)nn45)c3)cc2C(F)(F)F)CC1,-43.8% (active)
4,Cc1cc2nc(C(Cl)Cl)nc(-c3ccc(S(=O)(=O)N(C)C)cc3)n2n1,0.868% (active)
5,CC(C)C(=O)Nc1ccc(-c2nc(-c3cccc(O)c3)c(-c3ccnc(Br)c3)[nH]2)cc1,-40.4% (active)
6,O=c1[nH]c2cc(Cl)ccc2n1C1CCN(c2ccc3nnc(Cl)n3n2)CC1,93.1% (inactive)
7,COc1ccc(OC)c(NC(=O)CCCCCCNC(=O)C(O)(O)C(F)(F)F)c1,10.6% (inactive)
8,C[C@@H](Nc1c(C#N)cnc2ccc(-c3cnc(N)nc3)cc12)c1ccccc1,8.49% (active)
9,COc1ccc(-c2nc(SCC(C)C)nc(N/N=C\c3cccc([N+](=O)[O-])c3)c2C#N)cc1,85.1% (inactive)
10,Fc1ccc(-c2cc3nc(C(Cl)Cl)nc(-c4cccs4)n3n2)cc1,-2% (active)
11,C#CCNC1CCC(c2csc(C#C)n2)=C1C (stereo unspecified),90.6% (inactive)
12,CCCCSC1=C(Cl)CN(c2ccccc2)C1=O,105% (inactive)
13,COc1ccc([C@@H]2c3[nH]c4ccccc4c3CC3C(=O)N(C4CCN(Cc5c(F)cccc5F)CC4)CC(=O)N32)c(OC)c1 (stereo partly specified),39.6% [5.26 µM] (inactive)
14,NS(=O)(=O)c1ccc(Nc2nc(N/N=C/c3ccc(F)cc3)nc(Nc3ccccc3)n2)cc1,60.4% (inactive)
15,c1cn2c(ccc3nc(-c4cn[nH]c4)c4c(c32)CCCC4)n1,73.8% (inactive)
16,COc1ccc(NC2=C(Br)C(=O)C(C)=C(C)C2=O)cc1OC,-34.6% (active)
17,Cc1cccc2sc(/N=C(\N)C(Br)Br)nc12,0.778% (active)
18,CCCCCCCCCC[C@@H](C)[C@@H]1CC(=O)N[C@H]([C@@H](C)O)C(=O)N[C@@H](C)C(=O)N[C@H](C)C(=O)N[C@@H](CCC(N)=O)C(=O)N[C@H](Cc2ccc(O)cc2)C(=O)N[C@@H](C(C)CC)C(=O)O1 (stereo partly specified),65% (inactive)
19,COc1cc(C(=O)c2cc(C(C)=O)c3c4ccccc4ccn23)cc(OC)c1OC,32.9% (inactive)
20,COc1ccc(N/N=C/c2c(-c3ccc(S(C)(=O)=O)cc3)nc3ccccn23)cc1,39.4% (inactive)
21,CCC(CC)N1C(=O)/C(=c2\sc3n(c2=O)NC2C(N=3)N(CC)C(=O)N2CC)c2ccccc21 (stereo unspecified),26.5% (inactive)
22,CCOc1ccc2nc(NC(=O)Nc3ccccc3C)sc2c1,15.3% (inactive)
23,COc1ccc(-c2cc(-c3ccc(N(C)C)cc3)n3c(n2)nc2ccccc23)cc1,18.4% (inactive)
24,CNC(=O)c1cc(Oc2ccc3nc(NC(=O)c4ccc(N5CCOCC5)c(C(F)(F)F)c4)sc3c2)ccn1,94.2% (inactive)
25,O=c1[nH]c(CCl)nc2c1cnn2-c1ccccc1,109% (inactive)
26,Cc1c(C(=O)/C=C/c2ccc(Cl)cc2)nnn1-c1ccc2oc(=O)ccc2c1,92.9% (inactive)
